The text below walks through data of PubChem BioAssay.

Unmarked numbers belong to inactive results. For part of these data: Entries with a potency or affinity are not part of this list. Activity calls are given as the source filed them. Unless noted, how the calls were made is not given here.

Assay [1] can be described thus: antimalarial activity against Dd2 strain (AID 2302;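 active means growth inhibition above 50% at the single 2 µM test dose, taken to imply half-maximal potency below 2 µM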;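 further: 0% = DMSO untreated growth and 100% = chloroquine plus artemisinin killed control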). To be noted: P. falciparum Dd2 in RBCs, LDH growth readout, 72 h; at 2 µM; hits give high values.
Assay [2] can be described thus: HepG2 cytotoxicity, primary screen, cytotoxicity control for P. falciparum antimalarial project, cell-based, ATP luminescence (AID 2303;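 active means inhibition above 50%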;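 further: 0% = DMSO wells and 100% = digitonin-killed cells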). The settings on record: HepG2 viability, 24-48 h, at 10 µM, hits give high values.
The target of assay [3] is L-lactate dehydrogenase (Plasmodium falciparum (isolate CDC / Honduras)) (UniProt Q27743). Description: PfLDH activity inhibition – cell lysate, 3D7 strain, counter-screen for P. falciparum growth inhibition project (AID 2304).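 Further: 0% = vehicle and 100% = reference inhibitor.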 To be noted: P. falciparum 3D7 crude extract, LDH APAD/NBT absorbance; at 2 µM; hits give high values.
Sequence of L-lactate dehydrogenase (Plasmodium falciparum (isolate CDC / Honduras)) (Q27743 whole entry, looked up): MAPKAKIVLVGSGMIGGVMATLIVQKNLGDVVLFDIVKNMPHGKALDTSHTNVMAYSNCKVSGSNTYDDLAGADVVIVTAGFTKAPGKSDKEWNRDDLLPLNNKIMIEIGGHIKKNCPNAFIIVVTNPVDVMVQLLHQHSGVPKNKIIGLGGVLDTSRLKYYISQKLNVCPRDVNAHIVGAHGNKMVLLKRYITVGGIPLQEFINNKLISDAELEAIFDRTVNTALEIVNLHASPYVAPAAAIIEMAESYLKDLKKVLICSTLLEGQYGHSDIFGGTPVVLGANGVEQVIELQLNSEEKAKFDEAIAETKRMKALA
Assay [4] in a line: inhibition of 3D7 malaria parasite growth – strain 3D7 (AID 2306).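 Further: 0% = DMSO wells and 100% = chloroquine plus artemisinin control wells.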 To be noted: P. falciparum 3D7 erythrocytic growth, LDH absorbance, 72 h; at 2 µM; hits give high values.
Assay [5] addresses Calcium-dependent protein kinase 1 (Plasmodium falciparum (isolate 3D7)) (UniProt P62344). As to the kind of experiment: PfCDPK1 kinase inhibitors, biochemical, TCAMS library (AID 1159585; cut-off not given, nearly all actives have IC50 up to about 0.98 µM;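 further: inhibitors leave more ATP so luminescence rises with inhibition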). To be noted: recombinant PfCDPK1, Kinase-Glo ATP depletion luminescence.
In assay [6] the target is Plasmodium falciparum protein kinase 6 (PK6, PF3D7_1337100) (UniProt Q8IDW1). Description: PfPK6 kinase inhibitors, biochemical, TCAMS library (AID 1159586). To be noted: recombinant PfPK6, Kinase-Glo ATP depletion luminescence.
Sequence of Plasmodium falciparum protein kinase 6 (PK6, PF3D7_1337100) (Q8IDW1 1-305): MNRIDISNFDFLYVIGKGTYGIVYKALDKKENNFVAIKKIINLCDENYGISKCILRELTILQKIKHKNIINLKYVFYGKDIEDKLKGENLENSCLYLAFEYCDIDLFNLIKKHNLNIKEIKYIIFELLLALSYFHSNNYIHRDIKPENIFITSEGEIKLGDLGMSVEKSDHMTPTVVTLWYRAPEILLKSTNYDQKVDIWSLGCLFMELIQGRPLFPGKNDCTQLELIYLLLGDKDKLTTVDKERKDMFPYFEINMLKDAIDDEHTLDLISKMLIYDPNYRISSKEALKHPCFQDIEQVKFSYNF
The target of assay [7] is Protein kinase 7 (PK7), Plasmodium falciparum 3D7 (PF3D7_0213400) (UniProt Q7YTF7). Description: inhibition of Plasmodium PK7 catalytic activity – biochemical, TCAMS antimalarial set, Kinase-Glo luminescence (AID 1159587). To be noted: recombinant PfPK7, Kinase-Glo ATP depletion luminescence.
Sequence of Protein kinase 7 (PK7), Plasmodium falciparum 3D7 (PF3D7_0213400) (Q7YTF7 1-343): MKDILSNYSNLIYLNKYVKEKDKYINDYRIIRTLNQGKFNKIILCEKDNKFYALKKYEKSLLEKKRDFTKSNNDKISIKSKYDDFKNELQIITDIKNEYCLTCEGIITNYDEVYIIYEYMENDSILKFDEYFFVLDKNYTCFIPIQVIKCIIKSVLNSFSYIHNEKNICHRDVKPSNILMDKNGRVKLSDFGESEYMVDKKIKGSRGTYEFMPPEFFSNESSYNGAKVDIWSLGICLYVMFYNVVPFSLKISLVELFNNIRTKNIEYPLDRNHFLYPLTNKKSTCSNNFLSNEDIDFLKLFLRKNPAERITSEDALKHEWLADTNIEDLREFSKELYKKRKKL
Assay [8] addresses Calcium-dependent protein kinase 4 (Plasmodium falciparum (isolate 3D7)) (UniProt Q8IBS5). As to the kind of experiment: PfCDPK4 kinase inhibitors, biochemical, TCAMS library (AID 1159588; cut-off not given, nearly all actives have IC50 up to about 0.91 µM). The settings on record: recombinant PfCDPK4, Kinase-Glo ATP depletion luminescence.

Sequence of Calcium-dependent protein kinase 1 (Plasmodium falciparum (isolate 3D7)) (P62344 whole entry, looked up): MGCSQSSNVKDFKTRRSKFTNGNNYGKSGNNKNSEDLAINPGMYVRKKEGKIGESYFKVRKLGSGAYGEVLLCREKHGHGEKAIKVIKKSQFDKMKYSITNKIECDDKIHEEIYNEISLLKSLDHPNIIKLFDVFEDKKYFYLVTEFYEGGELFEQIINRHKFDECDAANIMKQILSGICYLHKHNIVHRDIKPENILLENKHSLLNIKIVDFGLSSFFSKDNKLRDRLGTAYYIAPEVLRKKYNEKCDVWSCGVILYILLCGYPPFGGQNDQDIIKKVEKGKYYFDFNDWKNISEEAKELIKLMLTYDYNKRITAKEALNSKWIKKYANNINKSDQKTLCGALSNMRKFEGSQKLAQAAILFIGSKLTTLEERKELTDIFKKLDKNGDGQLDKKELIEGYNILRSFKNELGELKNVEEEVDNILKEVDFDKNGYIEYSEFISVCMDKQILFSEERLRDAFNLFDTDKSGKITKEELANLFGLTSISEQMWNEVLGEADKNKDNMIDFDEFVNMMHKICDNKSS
Sequence of Calcium-dependent protein kinase 4 (Plasmodium falciparum (isolate 3D7)) (Q8IBS5 whole entry, looked up): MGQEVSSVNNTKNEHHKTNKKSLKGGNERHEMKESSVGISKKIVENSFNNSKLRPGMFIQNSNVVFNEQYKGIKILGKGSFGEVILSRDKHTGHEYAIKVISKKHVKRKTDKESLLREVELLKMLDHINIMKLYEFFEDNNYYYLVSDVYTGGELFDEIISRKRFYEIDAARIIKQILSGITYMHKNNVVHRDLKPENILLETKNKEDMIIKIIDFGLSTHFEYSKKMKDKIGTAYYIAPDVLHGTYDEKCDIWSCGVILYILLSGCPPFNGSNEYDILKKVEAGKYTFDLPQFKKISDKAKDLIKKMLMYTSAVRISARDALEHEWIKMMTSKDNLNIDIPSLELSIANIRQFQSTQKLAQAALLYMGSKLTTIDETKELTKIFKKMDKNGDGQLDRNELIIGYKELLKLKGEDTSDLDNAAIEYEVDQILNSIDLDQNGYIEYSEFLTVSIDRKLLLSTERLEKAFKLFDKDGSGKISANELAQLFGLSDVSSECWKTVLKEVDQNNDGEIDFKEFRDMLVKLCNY

On to `COc1ccc(CNC2Cc3ccccc3C2)cc1-c1ccc(S(=O)(=O)NCCN2CCCC2)s1`, for which the growth inhibition is 100% (active) in assay [1] and 101% (active) in assay [4]. Further, the inhibition was 89% (active) in assay [2] and 4% in assay [3]. For the same compound, the outcome in assay [5], in assay [6], in assay [7] and in assay [8] was inactive.

In the case of `Cc1cc(N)c2cc(NC(=O)c3cc(C(F)(F)F)cc(C(F)(F)F)c3)ccc2n1`, the growth inhibition in assay [1] was 99% (active); in assay [4], 102% (active). In addition, the inhibition in assay [2] is 100% (active); in assay [3] it was 5%. Further, the result in assay [5], in assay [6], in assay [7] and in assay [8] was inactive.

`O=C(Nc1ccc(CN2CCN(S(=O)(=O)c3cccc(Cl)c3)CC2)cc1)c1cccs1`: the growth inhibition was 41% in assay [1] and 84% (active) in assay [4]. Besides, the inhibition in assay [2] is 9%; in assay [3] it was 0%. In addition, the result in assay [5], in assay [6], in assay [7] and in assay [8] was inactive.

`Cc1ccc(-c2nc(Nc3ccncc3)c3ccccc3n2)s1`: the figures for the growth inhibition in assay [1] and in assay [4] were 34% and 95% (active), respectively. Moreover, the inhibition in assay [2] was 6%; in assay [3], 1%. The outcome in assay [5], in assay [6], in assay [7] and in assay [8] was inactive.

Consider `CCCC1(NC[C@@H](O)[C@H](Cc2ccccc2)NC(=O)c2cc(NCC)cc(N3CCCCS3(=O)=O)c2)CCC1`, for which the growth inhibition in assay [1] was 86% (active); in assay [4], 100% (active). Moreover, the results for the inhibition in assay [2] and in assay [3] were -8% and -1%, respectively. Moreover, the result in assay [5], in assay [6], in assay [7] and in assay [8] was inactive.

With `O=C(Nc1ccc2c(c1)CCC2)c1ccc(N2CCN(c3ccncc3)CC2)cc1`, the growth inhibition in assay [1] is 75% (active); in assay [4] it was 101% (active). Further, the inhibition in assay [2] is 72% (active); in assay [3], 4%. Further, the result in assay [5], in assay [6], in assay [7] and in assay [8] was inactive.

With `COc1ccc(-c2csc(NC(=O)CCC(=O)O)n2)cc1OC`, the growth inhibition is -2% in assay [1] and 94% (active) in assay [4]. The inhibition is 63% (active) in assay [2] and 5% in assay [3]. Besides, the outcome in assay [5], in assay [6], in assay [7] and in assay [8] was inactive.

In the case of `CCOc1ccc2c(c1)C(C)(c1ccc3c(c1)C(C)CC(C)(C)N3)CC(C)(C)N2` (stereo not drawn), the growth inhibition is 3% in assay [1] and 94% (active) in assay [4]. Besides, the values for the inhibition in assay [2] and in assay [3] were 5% and -5%, respectively. Further, the outcome in assay [5], in assay [6], in assay [7] and in assay [8] was inactive.

As to `COc1cc(OC)cc(-c2nnc(Sc3ccc(C#N)c([N+](=O)[O-])c3)n2C)c1`, the values for the growth inhibition in assay [1] and in assay [4] were 77% (active) and 95% (active), respectively. In addition, the inhibition in assay [2] is 1%; in assay [3], 3%. For the same compound, the result in assay [5], in assay [6], in assay [7] and in assay [8] was inactive.

As to `Cc1ccc(NC(=O)NC2CCN(CCC(NC(=O)Cc3ccccc3)c3ccc(Cl)c(Cl)c3)CC2)cc1` (stereo not drawn), the values for the growth inhibition in assay [1] and in assay [4] were 2% and 100% (active), respectively. Also, the inhibition in assay [2] was 16%; in assay [3] it was -1%. The outcome in assay [5], in assay [6], in assay [7] and in assay [8] was inactive.

Take `COc1cc2nc(N3CCN(C(=O)c4ccco4)CC3)nc(NCc3ccccc3)c2cc1OC`: the growth inhibition in assay [1] is 99% (active); in assay [4], 101% (active). The inhibition in assay [2] was 16%; in assay [3], -5%. In addition, the outcome in assay [5], in assay [6], in assay [7] and in assay [8] was inactive.

Take `CC(=O)c1sc(Cc2nc3ccccc3s2)nc1C`: the figures for the growth inhibition in assay [1] and in assay [4] were 88% (active) and 94% (active), respectively. In addition, the values for the inhibition in assay [2] and in assay [3] were -13% and 1%, respectively. Moreover, the result in assay [5], in assay [6], in assay [7] and in assay [8] was inactive.

For the compound `Cc1ccc2c(c1[N+](=O)[O-])N=NCC2Oc1ccccc1` (stereo not drawn), the results for the growth inhibition in assay [1] and in assay [4] were 19% and 91% (active), respectively. Also, the inhibition in assay [2] is 16%; in assay [3], -4%. For the same compound, the result in assay [5], in assay [6], in assay [7] and in assay [8] was inactive.

Take `O=[N+]([O-])c1ccc2ncnc(Nc3ccc(F)c(Cl)c3)c2c1`: the growth inhibition in assay [1] is 65% (active); in assay [4], 100% (active). In addition, the values for the inhibition in assay [2] and in assay [3] were -1% and 0%, respectively. The outcome in assay [5], in assay [6], in assay [7] and in assay [8] was inactive.

As to `CC1(C)N=C(N)N=C(N)N1OCCCNC(=O)c1ccc(C(=O)NCCCON2C(N)=NC(N)=NC2(C)C)cc1`, the growth inhibition in assay [1] is 96% (active); in assay [4] it was 91% (active). Further, the results for the inhibition in assay [2] and in assay [3] were 0% and 3%, respectively. Further, the result in assay [5], in assay [6], in assay [7] and in assay [8] was inactive.

Turning to `Cc1nnsc1C(=O)Nc1ccc(-c2cccc(-c3nc4ccc(C(F)(F)F)cc4[nH]3)c2)cc1`, the growth inhibition in assay [1] is 36%; in assay [4], 97% (active). Also, the inhibition in assay [2] is 69% (active); in assay [3] it was 2%. Besides, the outcome in assay [5], in assay [6], in assay [7] and in assay [8] was inactive.

With `O=C1C2=C(Nc3ccccc3SC2c2ccccc2)c2ccccc21` (stereo not drawn), the growth inhibition in assay [1] is 94% (active); in assay [4], 86% (active). The inhibition is 5% in assay [2] and -7% in assay [3]. Also, the result in assay [5], in assay [6], in assay [7] and in assay [8] was inactive.

`COc1ccccc1N1CCN(C(C(=O)NCc2ccc(C)cc2)c2ccc(C)cc2)CC1` (stereo not drawn): the growth inhibition is 79% (active) in assay [1] and 92% (active) in assay [4]. Also, the inhibition in assay [2] was 12%; in assay [3], 6%. The result in assay [5], in assay [6], in assay [7] and in assay [8] was inactive.

Turning to `CCCc1cc(Cc2cnc(N)nc2N)cc(CCC)c1OCCCCC(=O)OCC`, the growth inhibition in assay [1] is -3%; in assay [4], 93% (active). Besides, the inhibition was 1% in assay [2] and 4% in assay [3]. The result in assay [5], in assay [6], in assay [7] and in assay [8] was inactive.

Turning to `CC(=O)Oc1cc(C(=O)Nc2ccc(Cl)cc2)cc2ccccc12`, the growth inhibition in assay [1] was 47%; in assay [4] it was 88% (active). In addition, the inhibition in assay [2] was 16%; in assay [3], -3%. Also, the outcome in assay [5], in assay [6], in assay [7] and in assay [8] was inactive.

As for `Cc1cc(-c2cccc3c(NC(=O)N4CCc5cc6nccc(N7CCN8CCC[C@H]8C7)c6cc54)cccc23)cc(C)n1`, the growth inhibition in assay [1] was 100% (active); in assay [4], 101% (active). Also, the inhibition in assay [2] was 12%; in assay [3] it was 6%. Also, the result in assay [5], in assay [6], in assay [7] and in assay [8] was inactive.
